Among the data in PubChem BioAssay AID686978 (National Center for Advancing Translational Sciences (NCATS), 2013) are Potency values, retold here.

Several values for one entry are separate records, joined by “and”; a condition that tells them apart may be missing. Equal values may be shown once. The whole screen tested about 420,000 compounds, of which about 64,000 (15%) were called active. Not shown: some 27% with an inconclusive outcome. Calls follow the shape of the dose curve; as a rule, active = well fitted inhibition curve with a large enough effect; inconclusive = small, poorly fitted or top-dose-only effect; inactive = flat fitted curve, though single readings scatter. These entries were drawn from the full list. A call without a number means that no potency is given here.
Potency is read from the fitted curve at half-maximal effect.

The experiment is described as follows: qHTS for Inhibitors of human tyrosyl-DNA phosphodiesterase 1 (TDP1): qHTS in cells in absence of CPT. Also: nearly all actives have a fitted effect of over 55% in size. The following applies: DT40 Tdp1-/- hTDP1 cells, no CPT, ATP luminescence, 48 h; activity change, negative = growth inhibition: at 46.2 µM (top of the series). The method, boiled down: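 A cellular qHTS used chicken DT40 cells lacking endogenous Tdp1 but carrying stably transfected human TDP1. Compounds were applied without camptothecin, and cell growth kinetics were judged by ATP-dependent luminescence after ≥48 hr.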
Background: In qHTS, concentration-response curves come from the screen itself.
For `Nc1ccc(OCC(O)C[n+]2ccc(CCS(=O)(=O)[O-])cc2)cc1` (centres undefined), the Potency result is “inactive”.

Regarding `COc1cc([N+](=O)[O-])ccc1NC(=O)CN1CCCC1`, the Potency entry was “inactive”. In the case of `COc1ccc(N2C(=O)CC(SC(C)C)C2=O)cc1` (centres undefined), the Potency entry was “inactive”.

`COc1ccc(NC(=O)C2Cc3c(-c4ccc5c(c4)OCO5)ccnc3O2)cn1` (centres undefined): the Potency is 4.61 µM (active). The same measure for `N#Cc1c(-c2cccs2)nc(SCC(=O)c2ccc(Br)cc2)[nH]c1=O`: “inactive”; for `COc1cccc(COc2ccc(N(C)S(=O)(=O)c3ccccc3)cc2)c1`: 16.4 µM (active); for `CC1COC2C(O1)N(S(C)(=O)=O)CCN2S(C)(=O)=O` (centres undefined): “inactive”. With `O=C(NCCc1nnc2ccc(SCC(=O)N3CCOCC3)nn12)c1ccccc1` the entry was “inactive”. As for `COc1cc(C(=O)NCCS(=O)(=O)N2CCN(c3ccccc3)CC2)cc(OC)c1OC`, the Potency is 20.6 µM (active). With `COc1cc(Cl)c(C)cc1NC(=O)COC(=O)c1cc(SC)ccc1Cl` the entry was “inactive”; with `COc1ccc(-n2nnnc2SCC(=O)Nc2ccccc2)cc1`, “inactive”. With `CC(C)N1C[C@@H](NCc2ccccc2O)C[C@H]1C(=O)N1CCN(c2cccc(C(F)(F)F)c2)CC1` the figure was 18.4 µM (active).

Consider `CC(=O)C1C(c2ccc(Cl)cc2)NC(=O)NC1(O)C(F)(F)F` (centres undefined), for which the Potency result was “inactive”. With `COc1ccc(NC(=O)c2cnc(Nc3ccc(C)c(Cl)c3)c3ccccc23)cc1OC` the entry was “inactive”; with `O=c1c(-c2ccc(F)c(F)c2)nc2cncnc2n1-c1ccccc1`, “inactive”.

`Cc1nn(-c2ccccc2)c(C)c1/C=C/C(=O)OC(C)C(N)=O` (centres undefined): the Potency result was “inactive”. Consider `O=C(N/N=C/c1cccnc1)c1ccc(NC(=O)c2ccc(F)cc2)cc1`, for which the Potency entry was “inactive”. With `O=C(c1cc(-c2cccs2)on1)N1CCCCC1` the entry was “inactive”; with `Cc1ccc(N(C(=O)c2snc(C(N)=O)c2N)C(C(=O)NCC2CCCO2)c2c[nH]c3ccccc23)cc1` (centres undefined), 4.11 µM (active); with `Cc1ccc(C2(C)NC(=O)N(CC(=O)Nc3ccccc3C(=O)N3CCCCC3)C2=O)cc1` (centres undefined), “inactive”. For the molecule `C[n+]1cccc(C(=O)O)c1`, the Potency result was “inactive”. With `CC(=O)Nc1ccc(S(=O)(=O)N(C)c2ccc(OCC(=O)OCC(=O)N3CCCCC3)cc2)cc1` the entry was “inactive”; with `Cc1ccc(S(=O)(=O)N(CCCN(C)C)Cc2ccc3c(c2)OCO3)cc1`, “inactive”; with `COc1ccc(-n2cnnc2SCC(=O)Nc2cccc(S(N)(=O)=O)c2)cc1`, “inactive”. With `Cn1sc(=O)c2cc(S(=O)(=O)NC3CC3)ccc21` the figure was 10.3 µM (active).

For `COc1ccccc1N1CCN(/N=C/c2ccc(O)cc2O)CC1`, the Potency result is “inactive”. As to `CCC(CO)Oc1cc(NC(=O)c2cccc(F)c2)c2ncn(C(C)C)c2c1` (centres undefined), the Potency entry is “inactive”. The same measure for `CC(C)(C)CC(=O)Nc1nc(C(N)Cc2ccc(C(F)(F)F)cc2)cs1` (centres undefined): 16.4 µM (active); for `Cc1cccc(OCC(=O)NCC(=O)N/N=C/c2ccc(N(C)C)cc2)c1`: “inactive”; for `CSc1ccccc1NC(=O)COC(=O)CCCOc1ccc(C)cc1`: “inactive”. With `Cc1c(NC(=O)c2cc(=O)c3ccccc3o2)c(=O)n(-c2ccccc2)n1C` the entry was “inactive”; with `COCCn1c(=O)c(-c2cccs2)nc2cnc(N3CCN(C)CC3)nc21`, “inactive”.

Take `Cc1ccccc1CCN(CC(=O)NC1CCCCC1)C(=O)c1csnn1`: the Potency result is “inactive”. The same measure for `C=C(C)CNc1cc(S(=O)(=O)N2CCOCC2)ccc1Oc1ccccc1`: 20.6 µM (active); for `Cc1nc2nc(SCC(=O)NCc3ccco3)nn2c(C)c1Cc1ccccc1`: “inactive”; for `Cc1cccc(NC(=O)C(C)SCc2ccccc2)c1` (centres undefined): “inactive”. With `CCOc1cc(C(=O)OCC(=O)Nc2cccc(C)c2)ccc1OCC(=O)N1CCOCC1` the entry was “inactive”; with `O=C(O)CCC(=O)Nc1ccc(N2CCOCC2)cc1`, “inactive”. With `Cn1c(=O)[nH]c(=O)c2c1nc(CN(Cc1ccccc1)Cc1ccccc1)n2CCN1CCOCC1` the entry was “inactive”; with `CCC1CCCCN1CCCNC(=O)C1CCC(Cn2c(=O)[nH]c3ccccc3c2=O)CC1` (centres undefined), “inactive”. In the case of `Cc1ccc(C)c(N2CCN(C(=O)Cc3c(C(=O)O)c(C)cn3C)CC2)c1`, the Potency entry is “inactive”. The same measure for `O=C(NCC1CCCO1)c1cc2c([nH]c3ccccc32)c(-c2ccc(F)cc2)n1` (centres undefined): 1.84 µM (active). With `COC(=O)c1c(C)cc(O)c(C)c1O` the entry was “inactive”; with `COc1cccc(NC(=O)Cc2ccc(C)cc2)c1`, “inactive”; with `CCC(C)NC(=O)/C=C/c1ccc(S(=O)(=O)NCc2ccco2)cc1` (centres undefined), “inactive”. With `Cn1nnc2cc(C(=O)NCCC3=CCCCC3)ccc21` the entry was “inactive”; with `Cc1ccc(OCC(=O)Nc2ccc(S(=O)(=O)Nc3ccccn3)cc2)cc1`, “inactive”; with `Cc1cccc(C)c1Nc1c(-c2ccccc2O)nc2ncccn12`, 18.4 µM (active) and 23.1 µM (active).

Regarding `O=C(CSc1nncn1-c1cccnc1)N1CCOCC1`, the Potency entry is “inactive”. The same measure for `Cc1ccc(-c2ccc(CN3C(C(C)C)C(=O)N(Cc4cn(CCC5OCCO5)nn4)CCS3(=O)=O)cc2)cc1` (centres undefined): 7.31 µM (active); for `Cc1noc(C)c1CSc1nnc2ccc3ccccc3n12`: “inactive”; for `CC1CCCCC1NC(=O)Cn1cnc2c1c(=O)n(C)c(=O)n2C` (centres undefined): “inactive”. The same measure for `CSC1=NN(c2ccccc2)CN(c2ccccc2)N1C`: “inactive”; for `N#CC(C(N)=O)=C1CCC2(CC1)OCCCCO2`: “inactive”.

In the case of `COc1ccc(-c2nc3cnccn3c2NC(C)(C)CC(C)(C)C)cc1O`, the Potency was 18.4 µM (active). The same measure for `CC1(C)Cc2c(sc3nc(SCC(=O)NCc4ccccc4)n(-c4ccccc4)c(=O)c23)CS1`: “inactive”; for `CC(=O)NC12CC3CC(C1)CC(C(=O)N1CCN(C(=O)c4ccco4)CC1)(C3)C2`: “inactive”; for `CCOC(=O)c1c(C(C#N)C#N)cc(C)nc1C`: “inactive”. Regarding `CCOC(=O)c1c(C)oc2ccc(N(C(=O)c3ccncc3)S(=O)(=O)c3ccc(CC)cc3)cc12`, the Potency was 2.91 µM (active). The same measure for `Cc1ccc(C(C)C)cc1OCCN1CCCC1`: “inactive”; for `CCNC(=O)N(CC)C[C@H]1N[C@@](CC)(C(=O)OC)[C@H]2C(=O)N(Cc3ccccc3)C(=O)[C@@H]12`: “inactive”. With `Cc1c(C=O)c2ccccn2c1C(=O)c1ccncc1` the entry was “inactive”; with `CC(NC(=O)C(=O)NN=C1CCC(C(C)(C)C)CC1)c1ccccc1` (centres undefined), “inactive”; with `CC(C)C1C2=C(CC(C)(C)CC2=O)ON1c1ccccc1` (centres undefined), 11.2 µM (active). The same measure for `Cc1ccc(NC(=O)CCNS(=O)(=O)c2ccc3c(c2)oc(=O)n3C)cc1C`: “inactive”.

With `Cc1ccc(S(=O)(=O)N(C)c2ccc(OCC(=O)OCc3ccc(C#N)cc3)cc2)cc1`, the Potency result was “inactive”.

For `Cc1ccc(N(C(=O)Cc2cccs2)C2C=CS(=O)(=O)C2)cc1Cl` (centres undefined), the Potency result was “inactive”. The same measure for `CC(Oc1ccc(F)cc1)C(=O)N1CCN(c2ncccn2)CC1` (centres undefined): “inactive”; for `COc1cc(C2OC(c3cc(OC)c(OC)c(OC)c3)C(C)C2C)cc(OC)c1OC` (centres undefined): 18.4 µM (active).
